Experimental data published in publication PMC5540273 (PLoS ONE, 2017).

Tests used:
Details in all cases: concentration: 1 μM, replicates: in singlicate; n = 1
IRAK1 = test system: IRAK1
IRAK3 = test system: IRAK3
IRAK4 = test system: IRAK4
ITK = test system: ITK
[1] = test system: JAK1(JH1domain-catalytic)
[2] = test system: JAK1(JH2domain-pseudokinase)
[3] = test system: JAK2(JH1domain-catalytic)
[4] = test system: JAK3(JH1domain-catalytic)
JNK1 = test system: T1, JNK1
T1 construct: gene MAPK8

JNK2 = test system: T2, JNK2
T2 construct: gene MAPK9
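Also: KINOMEscan kinase panel screen.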

Row | Structure (SMILES) | %Inh (IRAK1) | %Inh (IRAK3) | %Inh (IRAK4) | %Inh (ITK) | %Inh [1] | %Inh [2] | %Inh [3] | %Inh [4] | %Inh (JNK1) | %Inh (JNK2)
1 | CCCCc1nn2ncccc2c1-c1ccnc(NC2CC2)n1 [GW684374] | 28% | 13% | 12% | 0% | 7% | 0% | 0% | 0% | 63% | 84%
2 | O=C1NC(=O)C(c2ccc(Cl)cc2)=C1Nc1cccc(Cl)c1 [SB-317651] | 0% | 0% | 0% | 5% | 26% | 0% | 11% | 0% | 61% | 56%
3 | COc1nccc(-c2c(-c3ccc(F)cc3)ncn2CCCN2CCOCC2)n1 [SB-282852] | 3% | 0% | 0% | 53% | 36% | 0% | 4% | 12% | 41% | 61%
4 | Fc1ccc(-c2nc[nH]c2-c2ccncc2)cc1 [SB-217360] | 0% | 0% | 0% | 5% | 0% | 28% | 27% | 0% | 79% | 95.6%
5 | O=C(Nc1n[nH]c2nc(-c3ccco3)c(Br)cc12)C1CCN(Cc2ccccc2)C1.O=C(O)[C@H](O)[C@@H](O)C(=O)O (centres unmarked) [SB-742034] | 0% | 35% | 0% | 13% | 0% | 61% | 23% | 0% | 37% | 0%
